For 33 compounds, inhibition results are on record in ChEMBL document CHEMBL1961873, “Compounds: GSK PKIS; Assays: Nanosyn kinase panel” (2012).
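Further: each value is a mean of replicate percent inhibition readings against TRKA kinase.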

For this assay, the target named is High affinity nerve growth factor receptor (Homo sapiens) (UniProt P04629). The conditions noted are these: at 0.1 µM.
Chain of High affinity nerve growth factor receptor (Homo sapiens) (P04629 33-796 limits assumed): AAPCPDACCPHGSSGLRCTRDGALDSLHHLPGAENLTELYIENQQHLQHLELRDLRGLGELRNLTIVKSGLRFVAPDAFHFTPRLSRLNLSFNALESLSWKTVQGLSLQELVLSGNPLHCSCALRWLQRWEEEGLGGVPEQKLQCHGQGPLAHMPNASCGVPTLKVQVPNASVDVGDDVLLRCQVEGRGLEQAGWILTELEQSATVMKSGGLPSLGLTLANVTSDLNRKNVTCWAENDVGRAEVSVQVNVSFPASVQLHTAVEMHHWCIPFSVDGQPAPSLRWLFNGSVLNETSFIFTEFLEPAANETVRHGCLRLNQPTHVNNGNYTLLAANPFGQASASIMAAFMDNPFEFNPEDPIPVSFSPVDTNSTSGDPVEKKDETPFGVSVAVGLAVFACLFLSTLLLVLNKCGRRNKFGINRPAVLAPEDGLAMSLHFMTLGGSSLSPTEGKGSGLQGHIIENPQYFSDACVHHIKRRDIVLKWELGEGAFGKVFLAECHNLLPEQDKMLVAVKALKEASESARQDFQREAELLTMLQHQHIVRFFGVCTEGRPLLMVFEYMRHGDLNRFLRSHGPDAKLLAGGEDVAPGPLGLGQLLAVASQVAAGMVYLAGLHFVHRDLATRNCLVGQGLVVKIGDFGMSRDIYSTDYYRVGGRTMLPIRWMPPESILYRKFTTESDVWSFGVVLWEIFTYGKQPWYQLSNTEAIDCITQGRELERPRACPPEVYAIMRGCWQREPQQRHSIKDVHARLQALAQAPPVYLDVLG
What is called inhibition is the relative decrease from the control value, in per cent. `CS(=O)(=O)Nc1cccc(-c2ccc3c(NC(=O)C4CC4)n[nH]c3c2)c1`: the inhibition is -1.92%.
Turning to `Cc1ccc2c(c1)/C(=N/Nc1ccc(S(N)(=O)=O)cc1)C(=O)N2`, the inhibition was -1.8%.
Turning to `O=C1Nc2ccccc2/C1=C/Nc1ccc2[nH]c(=O)[nH]c2c1`, the inhibition was 11.6%.
As for `C[C@@H](Oc1cc(-n2cnc3ccc(OC[C@@H](O)CO)cc32)sc1C(N)=O)c1ccccc1Cl`, the figure is 0.33%.
For `Cc1cc(-c2ccccn2)cc(C)c1/C=C/c1cncc(-c2nn[nH]n2)c1`, the inhibition is 2.23%.
Then `NS(=O)(=O)c1ccc(Nc2cc(-c3cccc(O)c3)n[nH]2)cc1`, with 4.76%; and `Cc1ccc(C(=O)NC2CC2)cc1-c1ccc2[nH]ncc2c1`, with 1.88%; and `COC(=O)Nc1nc2cc(Oc3ccc(NC(=O)Nc4cccc(Br)c4)cc3)ccc2[nH]1`, with 28.4%.
Turning to `COc1ccc(-c2nn3ncccc3c2-c2ccnc(Nc3cccc(C(F)(F)F)c3)n2)cc1`, the inhibition stood at 1.79%.
As to `[O-][S+]1CCN(Cc2ccc(-c3ccc4ncnc(Nc5ccc(OCc6ccccc6)c(Cl)c5)c4c3)o2)CC1`, the inhibition was determined as 1.88%.
With `CS(=O)(=O)CCNCc1nc(-c2ccc3ncnc(Nc4ccc(OCc5cccc(C(F)(F)F)c5)cc4)c3c2)cs1`, the inhibition was found to be 0.13%.
Then `CN(C)c1cc2c(Nc3ccc4c(cnn4Cc4ccccc4)c3)ncnc2cn1`, with 1.75%; and `Oc1cccc(-c2nc(-c3ccccc3)[nH]c2-c2ccncc2)c1`, with 3.43%; and `Cc1ccc(O)cc1Nc1ccnc2ccc(S(C)(=O)=O)cc12`, with 2.69%.
With `CCS(=O)(=O)c1ccc(OC)c(Nc2nccc(N(C)c3ccc4c(C)n[nH]c4c3)n2)c1`, the inhibition came to 2.86%.
As for `NS(=O)(=O)c1cccc(-c2cc3ccncc3cc2OCc2ccccc2)c1`, the inhibition amounted to 1.41%.
Then `COc1cc2ncnc(Nc3ccc4c(cnn4Cc4ccccc4)c3)c2cc1OC`, with 0.45%.
For `COc1cc(Nc2nccc(-c3cnn4ncccc34)n2)cc(OC)c1`, the inhibition worked out at 0.98%.
In the case of `ON=C1CCc2cc(-c3nc(C4CCNCC4)[nH]c3-c3ccncc3)ccc21`, the inhibition was -3.45%.
Then `COc1cc2ncnc(Nc3ccc(C)c(O)c3)c2cc1OC`, with 1.85%; and `O=S(=O)(CCOCc1ccc(-c2ccc3ncnc(Nc4ccc(OCc5cccc(F)c5)c(Cl)c4)c3c2)o1)c1ccccc1`, with -0.1%; and `FC(F)(F)c1ccc(-c2nn3ncccc3c2-c2ccnc(Nc3ccc4c(c3)OCCO4)n2)cc1`, with -1.21%.
As for `O=C(Nc1ccc(Oc2ccc3[nH]c(NC(=O)c4ccco4)nc3c2)cc1)Nc1cc(C(F)(F)F)ccc1F`, the figure is 30.2%.
In the case of `NC(=O)c1sc(-n2cnc3ccccc32)cc1OCc1ccccc1Br`, the inhibition is 1.54%.
`CCCN1CCCC(c2ccc(Nc3nc(Nc4cc(F)ccc4C(N)=O)c4cc[nH]c4n3)c(OC)c2)C1` (stereo not drawn): the inhibition turned out to be 3.35%.
Turning to `COc1ccc2ncnc(Nc3ccc(OCc4ccccc4)cc3)c2c1`, the inhibition was found to be 0.33%.
For `CCn1c(-c2nonc2N)nc2c(C#CC(C)(C)O)nc(OCCNC)cc21`, the inhibition was determined as 3.54%.
Turning to `NS(=O)(=O)c1ccc(-c2cc3ccncc3cc2OCc2ccccc2)cc1`, the inhibition was found to be 4.15%.
Then `COC(=O)c1ccc2c(c1)C(=Cc1cc(Br)c(O)c(Br)c1)C(=O)N2`, with 2.4%; and `Nc1nccc(C#Cc2cncnc2Nc2ccc(OCc3cccc(F)c3)c(Cl)c2)n1`, with 4.45%.
As for `Cc1ccc2c(-c3ccnc(Nc4ccc5c(c4)OCCO5)n3)c(-c3ccc(C(F)(F)F)cc3)nn2n1`, the figure is -1.98%; as for `Nc1nccc(-c2c(-c3ccc(F)cc3)ncn2CCCN2CCOCC2)n1`, -0.29%.
Then `COc1cc(/C=N/Nc2ncnc3c2cnn3C(C)C)ccc1O`, with 1.66%.
